According to PubChem BioAssay AID602358 (National Center for Advancing Translational Sciences (NCATS), 2012):
Inconclusive results are not listed. Unmarked numbers belong to inactive results. The source made the active and inactive calls. Calls come from the whole dose curve; as a rule, active = well fitted inhibition curve with a large enough effect; inconclusive = small, poorly fitted or top-dose-only effect; inactive = flat fitted curve, though single readings scatter.

target: Luciferin 4-monooxygenase (Photinus pyralis) (UniProt P08659); test: FLuc inhibitory activity for the follow-up compounds in a biochemical assay with Km concentrations of substrate and 500microM CoASH; conditions: purified FLuc, Km substrates + 500 uM CoASH, luminescence; series mostly up to 57.5 µM; activity change, negative = inhibition: at the top concentration
Sequence (P08659 whole entry, looked up): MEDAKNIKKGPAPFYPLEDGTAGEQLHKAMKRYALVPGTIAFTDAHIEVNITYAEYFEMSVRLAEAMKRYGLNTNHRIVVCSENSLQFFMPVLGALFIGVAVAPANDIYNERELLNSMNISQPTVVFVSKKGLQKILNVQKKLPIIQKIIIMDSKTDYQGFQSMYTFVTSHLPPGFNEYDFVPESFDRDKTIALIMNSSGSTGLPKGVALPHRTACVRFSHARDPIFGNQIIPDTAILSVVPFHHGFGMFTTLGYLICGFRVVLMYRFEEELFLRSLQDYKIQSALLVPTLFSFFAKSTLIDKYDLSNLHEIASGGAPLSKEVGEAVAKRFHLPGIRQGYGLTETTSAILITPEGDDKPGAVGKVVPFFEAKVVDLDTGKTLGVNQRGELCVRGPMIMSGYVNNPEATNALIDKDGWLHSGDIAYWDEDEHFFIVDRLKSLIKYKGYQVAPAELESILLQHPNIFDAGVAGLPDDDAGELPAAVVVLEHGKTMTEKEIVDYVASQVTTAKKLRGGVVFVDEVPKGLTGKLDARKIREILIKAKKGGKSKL
Excerpt: NCGC Assay Overview: Firefly (Photinus pyralis) luciferase is one of the most commonly used transcriptional reporters. It is considered one of the more dynamically responsive reporters - that is, responsive to changes in reporter transcription - as it requires no post-translational modifications and is enzymatically active directly after protein synthesis (Wood, 1998). With no endogenous expression in mammalian cells and without the requirement of external excitation, it offers very little background signal, thus generally providing excellent signal to background for most assays. Previous profiling work to determine the prevalence of compounds that affect FLuc enzymatic activity (PubChem AID 411) identified that ~3% of the MLSMR library (then at ~72K) inhibited FLuc. […] Of the compounds identified in this profile that inhibited FLuc, 151 compounds were selected for further analysis, in an effort to better understand their mode of inhibiting FLuc. The assay described here was to determine the activity of the compounds in an FLuc assay that contained KM concentrations of substrates and 500uM CoASH.
NCGC Assay Protocol Summary: Reagents: 50mM Tris acetate, pH 7.5; 10mM Mg acetate; 10uM D-luciferin (Sigma #L9504); 10uM ATP; 0.01% Tween-20; 0.05% BSA; 10nM P. pyralis luciferase (Sigma #L9506); 500 uM CoASH Control compounds used were two known firefly luciferase inhibitors (3-(5-(3-chlorophenyl)-1,2,4-oxadiazol-3-yl)benzoic acid and 5-(2-fluorophenyl)-3-phenyl-1,2,4-oxadiazole), and DMSO. Three microliters containing firefly luciferase substrates in buffer (final concentrations: 50mM Tris acetate, pH 7.5, 10mM Mg acetate, 0.01% Tween-20, 0.05% BSA, 10uM D-luciferin, 10uM ATP, and 500 uM CoASH) are dispensed into each well of a Greiner white, solid-bottom 1536-well format plate using a flying reagent dispenser (FRD). These assay plates were then treated with 23nL of compound or DMSO using a Kalypsys pin tool, which allows for delivery of a 12-point intraplate titration of each compound to the assay plate (quantitative HTS), with a final compound concentrations ranging from approximately ~60uM to 0.3nM. One microliter of firefly luciferase in 500mM Tris-acetate buffer was then delivered by FRD to each well for a final enzyme concentration of 10nM. Luciferase activity was then measured using a ViewLux CCD imager (PerkinElmer), with an average exposure time of 2-30 seconds (2X binning, medium/high gain).

| Compound | activity change, negative = inhibition [%] | Potency |
| --- | --- | --- |
| COc1ccccc1C(=O)Nc1ccc(C(=O)O)cc1 | -27.9 | – |
| O=C(Nc1ccccc1-c1nc2ccccc2s1)c1ccc(Br)o1 | -3.85 | – |
| CCOc1ccc(C(=O)Nc2ccccc2C(=O)O)cc1 | – | 0.41 µM (active) |
| c1ccc2sc(-c3ccc4c(c3)OCO4)nc2c1 | – | 0.103 µM (active) |
| O=C(Nc1ccccc1C(=O)O)c1cccc(S(=O)(=O)N2CCCC2)c1 | – | 18.3 µM (active) |
| O=C(O)c1ccc(NC(=O)c2ccccc2NC(=O)c2ccccc2Br)cc1 | – | 16.3 µM (active) |
| COc1cc(OC)cc(-c2nc3ccccc3s2)c1 | – | 3.66 µM (active) |
| CCOc1ccc2nc(NC(=O)c3ccccc3)sc2c1 | – | 0.206 µM (active) |
| O=C(O)c1cccc(NC(=O)c2cccc(NC(=O)C3CCCO3)c2)c1 (stereo not given) | – | 18.3 µM (active) |
| Cc1ccc(C(=O)Nc2cccc(C(=O)O)c2)cc1 | – | 3.66 µM (active) |
| Cc1ccc(C(=O)Nc2cccc(C(=O)O)c2)cc1S(=O)(=O)N1CCOCC1 | – | 20.6 µM (active) |
| Cc1ccc(S(=O)(=O)N2CCN(C(=O)c3ccccc3-c3nc4ccccc4s3)CC2)c(C)c1 | -6.32 | – |
| CC(C)(C)C(=O)Nc1ccc(-c2nc3ccccc3s2)cc1 | – | 0.0103 µM (active) |
| CC(=O)Oc1ccc(C(=O)Nc2ccccc2C(=O)Nc2ccc(C(=O)O)cc2)cc1 | – | 1.46 µM (active) |
| O=C(Nc1c(Cl)cc(Cl)cc1-c1nc2ccccc2s1)c1ccc(Br)o1 | -5.98 | – |
| Cc1ccc(C(=O)Nc2cccc(C(=O)O)c2)cc1S(=O)(=O)N1CCCCC1 | – | 3.66 µM (active) |
| Cc1c(NC(=O)C(C)(C)C)cccc1-c1nc2ccccc2s1 | – | 1.46 µM (active) |
| CN(C)c1cccc(C(=O)Nc2ccc(-c3nc4ccccc4s3)cc2)c1 | – | 1.46 µM (active) |
| O=C(Cc1ccccc1)Nc1ccccc1C(=O)Nc1ccc(C(=O)O)cc1 | -13.8 | – |
| COc1ccc2nc(NC(=O)c3ccco3)sc2c1 | – | 0.291 µM (active) |

| Compound | activity change, negative = inhibition [%] | Potency |
| --- | --- | --- |
| O=C(Nc1ccccc1C(=O)O)c1ccccc1 | – | 23.1 µM (active) |
| Cc1ccc2nc(-c3ccc(N)cc3)sc2c1 | – | 0.0326 µM (active) |
| Nc1ccccc1C(=O)Nc1cccc(C(=O)O)c1 | – | 18.3 µM (active) |
| CC(=O)Nc1cccc(-c2nc3ccccc3s2)c1C | – | 13 µM (active) |
| COc1c(C)cccc1C(=O)Nc1ccc(-c2nc3ccccc3s2)c(Cl)c1 | -16.4 | – |
| O=C(Nc1ccccc1C(=O)O)c1ccc(NC(=O)C2CCCCC2)cc1 | – | 5.17 µM (active) |
| Cc1ccc(S(=O)(=O)N2CCOCC2)cc1C(=O)Nc1ccccc1C(=O)O | -24.6 | – |
| Cc1cccc(C(=O)Nc2ccccc2C(=O)Nc2ccc(C(=O)O)cc2)c1 | – | 5.8 µM (active) |
| COc1ccc2nc(NC(=O)c3ccc(NS(=O)(=O)c4cccs4)cc3)sc2c1 | – | 2.59 µM (active) |
| NC(=O)Cc1ccc2sc(-c3ccccc3)nc2c1 | – | 1.63 µM (active) |
| CC(C)Oc1ccc(C(=O)Nc2ccc(-c3nc4ccccc4s3)cc2)cc1 | -11.1 | – |
| Cc1c(NC(=O)c2cccs2)cccc1-c1nc2ccccc2s1 | – | 3.26 µM (active) |
| Cn1c(N/N=C/c2cc3ccccc3nc2Cl)nc2ccccc21 | – | 0.0231 µM (active) |
| O=C(O)c1cccc(NC(=O)c2ccccc2NC(=O)c2ccco2)c1 | – | 20.6 µM (active) |
| O=C(O)c1cccc(NC(=O)c2ccc(COc3ccc(Cl)cc3)cc2)c1 | – | 18.3 µM (active) |
| CCCC(=O)Nc1nc2ccc(OCC)cc2s1 | – | 10.3 µM (active) |
| COc1ccc2nc(NC(=O)CCc3ccc(OC)c(OC)c3)sc2c1 | -17.3 | – |
| Cc1ccc(C(=O)Nc2ccccc2C(=O)O)cc1S(=O)(=O)N1CCCCCC1 | – | 0.919 µM (active) |
| Nc1ccc(-c2nc3cc(N)ccc3s2)cc1 | – | 0.259 µM (active) |
| O=C(Nc1ccccc1C(=O)O)c1cc(S(=O)(=O)Nc2ccccc2)ccc1Cl | -4.97 | – |
